The results in this text go back to PubChem BioAssay (EPA / NIEHS).

Calls of active or inactive are those of the source. How the source made its calls: active means hit-call score of the fitted dose curve at least 0.9, where 1 is the maximum; inactive means score below 0.9.

Test [1] is described as follows: CCTE_Padilla_ZF_Score.Edema: CCTE's 144 Hour Post-fertilization zebrafish Assay Score for Edema Malformation, Padilla Lab (AID 2284406). The gist of the method:
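Wild-type zebrafish embryos, one per well in Hanks' solution, dosed at 6-8 hpf, sealed and reared at 26C on a 14:10 h cycle; rinsed on 5 dpf. At 6 dpf, blinded assessors scored edema by stereomicroscopy.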

Test [2] is described as follows: CCTE_Padilla_ZF_Score.Spine: CCTE's 144 Hour Post-fertilization zebrafish Assay Score for Spine Malformation, Padilla Lab (AID 2284407). The gist of the method: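 Wild-type zebrafish embryos, one per well in Hanks' solution, dosed at 6–8 hpf in sealed plates at 26C, 14:10 h light:dark; rinsed at 5 dpf. Two blinded assessors scored spinal defects by stereomicroscopy at 6 dpf; fitted versus DMSO.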

A short description of test [3]: CCTE_Padilla_ZF_Score.Swim_bladder: CCTE's 144 Hour Post-fertilization zebrafish Assay Score for Swim Bladder Malformation, Padilla Lab (AID 2284408). The gist of the method:
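Wild-type zebrafish embryos, one per well in 10% Hanks', dosed at 6–8 hpf, sealed, reared at 26C and rinsed at 5 dpf. Blinded assessors scored uninflated swim bladder by stereomicroscopy at 6 dpf, relative to DMSO.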

A short description of test [4]: CCTE_Padilla_ZF_Score.Position: CCTE's 144 Hour Post-fertilization zebrafish Assay Score for Position, Padilla Lab (AID 2284409). The gist of the method: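 Wild-type zebrafish embryos (with chorions) exposed singly from 6–8 hpf in sealed wells of Hanks' solution at 26C, rinsed at 5 dpf. At 6 dpf, blinded assessors scored abnormal water-column position by brightfield stereomicroscopy, relative to DMSO.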

Test [5] can be described thus: CCTE_Padilla_ZF_Score.Living: CCTE's 144 Hour Post-fertilization zebrafish Assay Score for Viability, Padilla Lab (AID 2284410).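 Further: larval death at 6 dpf judged by absent heartbeat or coagulation.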 The gist of the method:
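Wild-type zebrafish embryos were exposed singly from 6–8 hpf in sealed wells of Hanks' solution at 26C, then rinsed at 5 dpf. At 6 dpf, blinded assessors scored mortality (no heartbeat or coagulation) by stereomicroscopy, fitted against DMSO.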

Test [6] can be described thus: CCTE_Padilla_ZF_Score.General: CCTE's 144 Hour Post-fertilization zebrafish Assay Score for General Malformation, Padilla Lab (AID 2284411). The gist of the method:
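Wild-type zebrafish embryos were plated singly at 6-8 hpf in 10% Hanks' and exposed in sealed wells at 26C until rinsed on 5 dpf. At 6 dpf two blinded assessors scored mortality, hatching and malformations by stereomicroscopy; gain-of-signal versus DMSO.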

Test [7] is described as follows: CCTE_Padilla_ZF_Score.Tail: CCTE's 144 Hour Post-fertilization zebrafish Assay Score for Tail Malformation, Padilla Lab (AID 2284414). The gist of the method:
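Wild-type zebrafish embryos, one per well in 200 uL 10% Hanks', dosed at 6-8 hpf, sealed, and kept at 26 C on a 14:10 h light cycle. Chemical was rinsed out at 5 dpf. Blinded brightfield scoring of tail defects followed at 6 dpf.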

Test [8] can be described thus: CCTE_Padilla_ZF_Score.Blood_pooling: CCTE's 144 Hour Post-fertilization zebrafish Assay Score for Blood Pooling, Padilla Lab (AID 2284415). The gist of the method:
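Wild-type outbred zebrafish embryos, one per well in 10% Hanks', exposed from 6–8 hpf in sealed plates at 26C on 14:10 h light:dark, rinsed at 5 dpf. Blinded stereomicroscope scoring of blood pooling at 6 dpf; gain-of-signal versus DMSO.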

Test [9] is described as follows: CCTE_Padilla_ZF_Score.Any: CCTE's 144 Hour Post-fertilization zebrafish Assay Score for Any Mortality or Malformation, Padilla Lab (AID 2284416). The gist of the method:
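Wild-type zebrafish embryos with chorions, one per well in 10% Hanks' from 6–8 hpf, dosed in sealed plates at 26 C, 14:10 h light:dark; rinsed at 5 dpf; blinded scoring at 6 dpf for death or malformation, versus DMSO.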

The AC50 is the midpoint of the concentration-response curve, whichever way the signal moves. Take `CCNS(=O)(=O)C(F)(F)C(F)(F)C(F)(F)C(F)(F)C(F)(F)C(F)(F)C(F)(F)C(F)(F)F`: the AC50 in test [1] is 2.86 µM (active); in test [3], 3.57 µM (active); in test [5] it was 22.2 µM (active); in [6], 3.11 µM (active); in test [9], 3.96 µM (active). Further, the call in test [2], in [4], in [7] and in [8] was inactive.
